Source: PubChem BioAssay (EPA / NIEHS)
Inconclusive results are not listed. Calls of active or inactive are those of the source. The calls were made as follows: active = hit-call score of the fitted dose curve at least 0.9, where 1 is the maximum; inconclusive = response in the unintended direction; inactive = score below 0.9.

These compounds were tested against human Vitamin D Receptor (VDR), VDR (gene 7421) (UniProt P11473) (assay: ATG_VDR_TRANS: Attagene TRANS-FACTORIAL HepG2 Assay for human Vitamin D Receptor (VDR) (AID 2283022)).
Procedure, shortened: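 HepG2 cells were transiently transfected with multiple GAL4-UAS reporter units, so signal reflects exogenous chimeric receptor-Gal4 activity. After 24 h compound exposure, reporter mRNA was measured by RT-PCR, fluorescent labelling and capillary electrophoresis, fitted for gain of signal versus DMSO.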

Sequence of human Vitamin D Receptor (VDR), VDR (gene 7421) (P11473 whole entry, looked up, the tested form may be a part): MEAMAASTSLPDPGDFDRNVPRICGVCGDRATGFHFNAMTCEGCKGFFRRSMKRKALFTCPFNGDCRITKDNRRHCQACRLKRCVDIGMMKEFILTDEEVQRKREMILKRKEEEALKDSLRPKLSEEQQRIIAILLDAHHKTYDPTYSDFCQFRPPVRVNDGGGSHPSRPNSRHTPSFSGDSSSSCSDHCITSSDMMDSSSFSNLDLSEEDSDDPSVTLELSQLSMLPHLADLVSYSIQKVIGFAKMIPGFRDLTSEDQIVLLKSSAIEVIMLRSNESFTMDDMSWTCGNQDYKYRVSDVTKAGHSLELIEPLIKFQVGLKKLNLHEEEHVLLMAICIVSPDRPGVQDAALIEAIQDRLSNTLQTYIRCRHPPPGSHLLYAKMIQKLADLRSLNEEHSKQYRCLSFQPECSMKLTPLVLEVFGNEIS

outcome, inactive:
CCCCCCCCCC(C)C=O (stereo not given)
COC(CC(C)CCCC(C)(C)O)OC (stereo not given)
Cc1ccc(N)c(S(=O)(=O)O)c1
CCCCCCCCN1CCCC1=O
CCCCCCCC/C=C\CCCCCCCC(=O)OCC
CCCCCCCCCCCC(=O)OCC(O)CO (stereo not given)
COCCOCCOCCO
CCCN(CCC)S(=O)(=O)c1ccc(C(=O)O)cc1
CC(C)=CCCC(C)CCOC=O (stereo not given)
CCN(CCN)c1cccc(C)c1
C#CC(C)N(C)C(=O)Nc1ccc(Cl)cc1 (stereo not given)
CCCC(=O)OC(C)(C)Cc1ccccc1
CC(=O)O[C@H]1C[C@@H]2CC[C@@]1(C)C2(C)C
[Cl][Au]([Cl])[Cl]
O=C1OC(=O)c2c(Br)c(Br)c(Br)c(Br)c21
CCCCCCCC(=O)OCCCCCC
CCOC(=O)[C@@H](C)Oc1ccc(Oc2nc3ccc(Cl)cc3o2)cc1
Cc1c(C2(c3cc(Br)c(O)c(Br)c3C)OS(=O)(=O)c3ccccc32)cc(Br)c(O)c1Br
CC(=O)O[C@@H]1C[C@@H]2CC[C@@]1(C)C2(C)C
C=CCN(CC=C)CC=C
CCNCCO
Cc1ccc(C)o1
COC(=O)c1ccc(C)cc1C1=NC(C)(C(C)C)C(=O)N1 (stereo not given) (tested in a mixture with another compound)
COc1ccc(N=Nc2cc(C)c(N=Nc3ccc(S(=O)(=O)O)cc3)cc2OC)cc1
O=C(O)CNc1ccccc1
CCOC(=O)c1ccc(N)cc1
O=[N+]([O-])c1cccc(Cl)c1
CCCCCCCCC=CCCCCCCCC1=NCCN1CCO
Nc1c(S(=O)(=O)O)cc(Br)c2c1C(=O)c1ccccc1C2=O
OCC#CCO
CSc1c(Cl)c(Cl)c(Cl)c(Cl)c1Cl
O=CCc1ccccc1
O=[N+]([O-])c1ccc(O)cc1C(F)(F)F
CCCCC(CC)COC(C)=O (stereo not given)
O=C(O)CCCCCCCCC(=O)O
O=C(O)c1cc(C(=O)O)cc([N+](=O)[O-])c1
COc1ccc(N)c([N+](=O)[O-])c1
COc1ccccc1N=Nc1c(S(=O)(=O)O)cc2cc(S(=O)(=O)O)cc(NC(C)=O)c2c1O
CC(=O)C(C)O (stereo not given)
CC(O)C1CCCCC1 (stereo not given)
